Structures can show the parent of a compound that is named as a salt.
Tested on: OCI-AML2
Assay: cell viability relative to vehicle control; higher = less cytotoxic
Conditions: 10 µM; SRSF2 genotype: P95H/wt
How it was run: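 Mutant clones made by CRISPR editing and their isogenic wild-type counterparts, from four leukaemia lines, were exposed to a single 10 µM dose of each library compound for 48 h. The supernatant was then removed and CellTiter-Glo luminescence was read. Viability was reported as percent of the on-plate vehicle control.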

| Compound | cell viability [%] |
| --- | --- |
| O=C1CCN(c2ccccc2)N1 [Phenidone] | 99.5 |
| C[C@@H]1CC[C@@]2(OC1)O[C@H]1C[C@H]3[C@@H]4CC=C5C[C@@H](O[C@@H]6O[C@H](CO)[C@@H](O)[C@H](O)[C@H]6O)CC[C@]5(C)[C@H]4CC[C@]3(C)[C@H]1[C@@H]2C [Trillin] | 88.3 |
| COc1ccc(C[C@@H]2c3cc(Oc4cc(C[C@@H]5c6cc(O)c(OC)cc6CCN5C)ccc4O)c(OC)cc3CCN2C)cc1 [Isoliensinine] | 0.44 |
| CCCCCCCCOc1ccccc1C(=O)Nc1ccc(C(=O)OCC[N+](C)(CC)CC)cc1 [Otilonium Bromide] | 34.4 |
| COC(=O)c1cc(O)c(O)c(O)c1 [Methyl gallate] | 96.9 |
| O=C(O)Cc1cccc2ccccc12 [Potassium 1-Naphthaleneacetate] | 103 |
| O=c1[nH]c(=O)n([C@H]2C[C@H](O)[C@@H](CO)O2)cc1C(F)(F)F [Trifluridine (Viroptic)] | 21.6 |
| C[C@@H](Oc1cc(-n2cnc3ccc(CN4CCN(C)CC4)cc32)sc1C(N)=O)c1ccccc1C(F)(F)F | 4.11 |
| COc1cccc(OC)c1C(=O)OCc1cc(O)ccc1O[C@@H]1O[C@H](CO)[C@@H](O)[C@H](O)[C@H]1O [Curculigoside] | 115 |
| OC[C@@H](O)[C@@H](O)[C@H](O)[C@@H](O)CO [Sorbitol (Glucitol)] | 101 |
| CC(=O)CCC=C(C)CCC=C(C)CCC=C(C)CCC=C(C)C [Teprenone] | 77.7 |
| C[C@]12CC[C@@H]3c4ccc(O)cc4CC[C@H]3[C@@H]1CC[C@@H]2O [Estradiol] | 101 |
| CCCNC(C)C(=O)Nc1c(C)csc1C(=O)OC (configuration not stated) [Articaine HCl] | 116 |
| O=C1N=C(N2CCOCC2)CN1c1ccc(Cl)cc1 | 95.4 |
| COc1cc(N2CCC(N3CCN(C)CC3)CC2)ccc1Nc1ncnc(Nc2ccccc2S(=O)(=O)C(C)C)n1 | 12.6 |
| C[Si](C)(C)CCOCn1ccc2c(-c3cn[nH]c3)ncnc21 | 100 |
| C[C@@H]1CC[C@H]2C(C)(C)[C@H]3C[C@@]12CC[C@@]3(C)O [Cedrol] | 98.2 |
| C[C@H]1c2cccc(O)c2C(O)=C2C(=O)[C@]3(O)C(O)=C(C(N)=O)C(=O)[C@@H](N(C)C)[C@@H]3[C@@H](O)[C@@H]21 [Doxycycline] | 88.2 |
| CNC[C@H](O)[C@@H](O)[C@H](O)[C@H](O)CO [Meglumine] | 112 |
| CC1=NN(c2ccccc2)C(=O)C1 [Edaravone (MCI-186)] | 116 |
| CN1CCN2c3ncccc3Cc3ccccc3C2C1 (configuration not stated) [Mirtazapine (Remeron, Avanza)] | 95.9 |
| CC(O)C(O)c1cnc2nc(N)[nH]c(=O)c2n1 (configuration not stated) [6-Biopterin] | 104 |

— the supplement of paper PMC10981050
